Among the data in PubChem BioAssay (EPA / NIEHS) are outcome and AC50 values, retold here.

Active and inactive are the calls of the source. The calls were made as follows: active = hit-call score of the fitted dose curve at least 0.9, where 1 is the maximum; inactive = score below 0.9.

Common to all, as to settings: mRNA level, 48 h; actives raise or lower the signal
Read-out in experiment [1]: Pro-epidermal growth factor (Homo sapiens) (UniProt P01133)
Kind of experiment: LTEA_HepaRG_EGF: Life Technologies and Expression Analysis (LTEA) Assay for Epidermal growth factor (EGF) using HepaRG (AID 2283489). The method, boiled down: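 EGF transcript measured by Fluidigm TaqMan qRT-PCR with three housekeeping genes for normalization, 48 h after dosing HepaRG cultures in duplicate (top 100 uM, half-log steps, 0.5% DMSO vehicle). Gain or loss relative to DMSO fitted.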

Read-out in experiment [2]: Early growth response protein 1 (EGR1) transcription factor, EGR1 (gene 1958)
Description: LTEA_HepaRG_EGR1: Life Technologies and Expression Analysis (LTEA) Assay for Early growth response protein 1 (EGR1) transcription factor using HepaRG (AID 2283490). Put shortly:
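EGR1 transcript levels quantified by qRT-PCR (Fluidigm arrays) against three housekeeping genes after 48 h chemical exposure of HepaRG cells. Eight-point half-log series topping at 100 uM, 0.5% DMSO vehicle, analyzed for gain or loss.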

Read-out in experiment [3]: Ezrin (EZR), EZR (gene 7430)
Description: LTEA_HepaRG_EZR: Life Technologies and Expression Analysis (LTEA) Assay for Ezrin (EZR) using HepaRG (AID 2283491). Put shortly: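 EZR transcript levels came from Fluidigm qRT-PCR and were normalized to three housekeeping genes after 48 h chemical exposure of HepaRG cells. Dosing used an 8-point half-log series with a 100 uM top concentration in 0.5% DMSO, tested in duplicate; both directions were fitted versus vehicle.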

Read-out in experiment [4]: Cytochrome P450 3A7 (Homo sapiens) (UniProt P24462)
Kind of experiment: LTEA_HepaRG_CYP3A7: Life Technologies and Expression Analysis (LTEA) Assay for CYP3A7 using HepaRG (AID 2283492). The method, boiled down:
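CYP3A7 transcript measured by qRT-PCR (ACTB, GAPDH, POLR2A normalization) after 48 h chemical exposure of HepaRG cells in duplicate. Eight half-log concentrations, maximum 100 uM, 0.5% DMSO vehicle; bidirectional curve fitting against DMSO baseline.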

Read-out in another experiment: CYP3A5 (gene 1577)
Description: LTEA_HepaRG_CYP3A5: Life Technologies and Expression Analysis (LTEA) Assay for CYP3A5 using HepaRG (AID 2283493). Put shortly:
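qRT-PCR read-out: CYP3A5 transcript in HepaRG lysates, housekeeping-normalized (ACTB/GAPDH/POLR2A), fitted bidirectionally against 0.5% DMSO baseline. Exposure 48 h, eight half-log concentrations up to 100 uM, duplicates.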

Read-out in experiment [5]: Fatty Acid-Binding Protein 1 (FABP1), FABP1 (gene 2168)
Description: LTEA_HepaRG_FABP1: Life Technologies and Expression Analysis (LTEA) Assay for Fatty Acid-Binding Protein 1 (FABP1) using HepaRG (AID 2283494). The method, boiled down:
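FABP1 expression by TaqMan qRT-PCR, normalised to three housekeeping genes, in HepaRG cells after 48 h chemical treatment. Eight-point half-log series topping at 100 uM in 0.5% DMSO, duplicates; gain or loss fitted relative to vehicle.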

Read-out in experiment [6]: Cytochrome P450 4A22 (Homo sapiens) (UniProt Q5TCH4)
Kind of experiment: LTEA_HepaRG_CYP4A22: Life Technologies and Expression Analysis (LTEA) Assay for Cytochrome P450 4A22 (CYP4A22) using HepaRG (AID 2283495). The method, boiled down:
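Gene expression measured by qRT-PCR against three housekeeping genes (ACTB, GAPDH, POLR2A), with gain or loss fitted relative to 0.5% DMSO vehicle. HepaRG cultures received 48 h chemical treatment, top concentration 100 uM, half-log steps, duplicate wells.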

Read-out in experiment [7]: Cytochrome P450 7A1 (Homo sapiens) (UniProt P22680)
Kind of experiment: LTEA_HepaRG_CYP7A1: Life Technologies and Expression Analysis (LTEA) Assay for Cytochrome P450 7A1 (CYP7A1) using HepaRG (AID 2283496). Put shortly: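 Using 0.5% DMSO as vehicle and baseline, chemicals were tested in duplicate over an 8-point range from 100 uM on HepaRG cells for 48 h; qRT-PCR signals were normalised to ACTB, GAPDH and POLR2A.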

Read-out in experiment [8]: Glutathione S-Transferase (GSTA2), GSTA2 (gene 2939)
Kind of experiment: LTEA_HepaRG_GSTA2: Life Technologies and Expression Analysis (LTEA) Assay for Glutathione S-Transferase (GSTA2) using HepaRG (AID 2283497). Put shortly:
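GSTA2 transcript levels came from Fluidigm TaqMan qRT-PCR normalized to three housekeeping genes, fitted in both directions against DMSO. HepaRG cultures received chemicals for 48 h in serum-free induction medium (0.5% DMSO), 8 half-log concentrations up to 100 uM, duplicate.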

Read-out in experiment [9]: Glutamate-cysteine ligase catalytic (GCLC), GCLC (gene 2729)
Kind of experiment: LTEA_HepaRG_GCLC: Life Technologies and Expression Analysis (LTEA) Assay for Glutamate-cysteine ligase catalytic (GCLC) using HepaRG (AID 2283498). Put shortly:
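Expression by TaqMan qRT-PCR, normalized to three housekeeping genes (ACTB, GAPDH, POLR2A), with up- or down-regulation fitted against DMSO. HepaRG cells dosed in duplicate for 48 h with 8 half-log concentrations up to 100 uM, vehicle 0.5% DMSO.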

Cytochrome P450 3A7 (Homo sapiens), sequence (P24462 whole entry, looked up): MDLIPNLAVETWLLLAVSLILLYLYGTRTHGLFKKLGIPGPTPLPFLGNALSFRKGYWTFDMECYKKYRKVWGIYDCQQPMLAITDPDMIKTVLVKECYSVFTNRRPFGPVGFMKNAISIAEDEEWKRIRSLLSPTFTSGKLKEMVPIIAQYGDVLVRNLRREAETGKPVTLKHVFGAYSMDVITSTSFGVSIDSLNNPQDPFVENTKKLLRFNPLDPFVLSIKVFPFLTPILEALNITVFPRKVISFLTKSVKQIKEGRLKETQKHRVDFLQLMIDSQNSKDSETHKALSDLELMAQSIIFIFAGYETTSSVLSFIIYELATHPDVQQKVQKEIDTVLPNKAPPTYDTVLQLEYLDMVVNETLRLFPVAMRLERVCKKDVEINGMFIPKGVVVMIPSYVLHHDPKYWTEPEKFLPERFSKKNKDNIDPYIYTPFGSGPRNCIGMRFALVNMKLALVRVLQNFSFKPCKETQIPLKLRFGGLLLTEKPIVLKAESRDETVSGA

On to `CCOC(=O)c1ccc(O)cc1`, for which the call (in experiment [1]; in experiment [2]; in [3]; in [4]; with CYP3A5 (gene 1577); in experiment [5]) was inactive. In addition, the outcome in experiment [6], in experiment [7], in experiment [8] and in [9] was inactive.

By AC50 is commonly meant the concentration giving half of the maximal activity seen. Regarding `CCNc1nc(N)nc(Cl)n1`, the result (in [1]; in experiment [2]; in experiment [3]; in the experiment with CYP3A5 (gene 1577); in experiment [5]; in [6]) was inactive. The outcome in [7], in experiment [8] and in [9] was inactive. Also, the AC50 in [4] was 9.92 µM (active).

For `CCOC(=O)NCCOc1ccc(Oc2ccccc2)cc1`, the compound was called inactive in experiment [1], in experiment [2], in [3], in experiment [4] and in experiment [9]. Further, the AC50 was 84.8 µM (active) with CYP3A5 (gene 1577); 79.1 µM (active) in [5]; 83.2 µM (active) in experiment [6]; 83.9 µM (active) in experiment [7]; 88.5 µM (active) in experiment [8].

`C#C[C@]1(O)CC[C@H]2[C@@H]3CCC4=CC(=O)CC[C@@H]4[C@H]3CC[C@@]21CC`: the compound was called inactive (in [1]; in experiment [2]; in experiment [3]; with CYP3A5 (gene 1577); in [6]; in experiment [8]). Moreover, the compound was called inactive in experiment [9]. The AC50 in experiment [5] is 0.713 µM (active); in experiment [7], 0.056 µM (active).

`CCSC(=O)N(CC(C)C)CC(C)C`: the outcome (in experiment [1]; in [2]; in experiment [3]; in experiment [4]; in the experiment with CYP3A5 (gene 1577); in experiment [5]) was inactive. In addition, the compound was called inactive in experiment [6], in experiment [7], in [8] and in experiment [9].

For the compound `N[C@@H](Cc1cc(I)c(Oc2ccc(O)c(I)c2)c(I)c1)C(=O)O`, the outcome in experiment [1], in experiment [2] and in experiment [3] was inactive. The AC50 is 40 µM (active) in experiment [5]; 0.00445 µM (active) in experiment [6]; 40 µM (active) in experiment [7]; 58.3 µM (active) in experiment [8]; 40 µM (active) in experiment [9].

As to `S=C([S-])NCCNC(=S)[S-].[Mn+2]`, the half-maximal activity concentration (AC50) was 5.3 µM (active) in [1]; 6.62 µM (active) in experiment [2]; 3.49 µM (active) in [4]; 3.47 µM (active) in the experiment with CYP3A5 (gene 1577); 3.58 µM (active) in experiment [5]; 3.6 µM (active) in experiment [6]. Moreover, the AC50 in [7] is 4.73 µM (active); in experiment [8] it was 2.38 µM (active). The compound was classed as inactive in [3] and in [9].

As for `COCCO`, the result (in experiment [2]; in experiment [3]; in experiment [4]; with CYP3A5 (gene 1577); in experiment [5]; in [8]) was inactive. Also, the compound was called inactive in [9].

Turning to `C[C@]12C[C@H](O)[C@H]3[C@@H](CCC4=CC(=O)CC[C@@]43C)[C@@H]1CC[C@@H]2C(=O)CO`, the compound was classed as inactive (in experiment [1]; in experiment [2]; in experiment [3]; with CYP3A5 (gene 1577); in experiment [5]; in experiment [6]). Besides, the outcome in [7], in experiment [8] and in experiment [9] was inactive. Moreover, in experiment [4], the AC50 is 50 µM (active).

Take `CCCN(CCC)c1c([N+](=O)[O-])cc(C(F)(F)F)c(N)c1[N+](=O)[O-]`: the AC50 is 21.2 µM (active) in experiment [1], 24.9 µM (active) in experiment [5], 22 µM (active) in experiment [6] and 36.6 µM (active) in [7]. The result (in experiment [2]; in [3]; in [4]; with CYP3A5 (gene 1577); in experiment [8]; in experiment [9]) was inactive.

Consider `CCCN(CCC)C(=O)SCC`, for which the compound was classed as inactive (in experiment [1]; in experiment [2]; in experiment [3]; in experiment [4]; with CYP3A5 (gene 1577); in [5]). Moreover, the result in [6], in [7], in experiment [8] and in [9] was inactive.

Turning to `c1ccc(Nc2ccccc2)cc1`, the compound was classed as inactive (in experiment [1]; in experiment [2]; in experiment [3]; in experiment [4]; with CYP3A5 (gene 1577); in experiment [5]). For the same compound, the compound was classed as inactive in experiment [6], in [7], in [8] and in experiment [9].

Regarding `COC(=O)c1ccc(I)cc1S(=O)(=O)NC(=O)Nc1nc(C)nc(OC)n1`, the result (in [1]; in experiment [2]; in [3]; in experiment [4]; with CYP3A5 (gene 1577); in experiment [5]) was inactive. Also, the outcome in [6], in experiment [8] and in [9] was inactive.

Take `COc1c(Cl)ccc(Cl)c1C(=O)O`: the outcome (in experiment [2]; in experiment [3]; in [4]; with CYP3A5 (gene 1577); in experiment [5]; in experiment [8]) was inactive. Also, the result in experiment [9] was inactive.

As to `OB(O)O`, the result (in experiment [1]; in experiment [2]; in experiment [3]; in experiment [4]; with CYP3A5 (gene 1577); in experiment [5]) was inactive. For the same compound, the call in experiment [6], in [7], in experiment [8] and in [9] was inactive.

Consider `CCN(CC)C(=O)c1cccc(C)c1`, for which the call (in [1]; in experiment [2]; in [3]; in the experiment with CYP3A5 (gene 1577); in experiment [5]; in experiment [6]) was inactive. For the same compound, the call in [7], in experiment [8] and in experiment [9] was inactive.

As for `CC(=O)S[C@@H]1CC2=CC(=O)CC[C@]2(C)[C@H]2CC[C@@]3(C)[C@@H](CC[C@@]34CCC(=O)O4)[C@H]12`, the outcome in experiment [1] and in [2] was inactive. Also, the AC50 in experiment [3] was 387 nM (active); with CYP3A5 (gene 1577), 50 µM (active); in experiment [5], 54.4 µM (active); in experiment [6], 50 µM (active); in experiment [7], 62.4 µM (active); in [8], 69.5 µM (active). In experiment [9], the AC50 was 50 µM (active).

As to `CCCOC(=O)NCCCN(C)C`, the result (in [1]; in [2]; in experiment [3]; in experiment [4]; with CYP3A5 (gene 1577); in [5]) was inactive. For the same compound, the compound was classed as inactive in experiment [6], in experiment [7], in experiment [8] and in experiment [9].

For `CCCCC(CC)COC(=O)c1ccccc1C(=O)O` (configuration not stated), the compound was classed as inactive (in experiment [1]; in [2]; in [3]; in the experiment with CYP3A5 (gene 1577); in experiment [5]; in experiment [6]). Moreover, the call in experiment [8] and in experiment [9] was inactive. Further, in [7], the AC50 was 50.8 µM (active).
